Bioassay records: PubChem BioAssay, National Center for Advancing Translational Sciences (NCATS)
Compounds with a hit are over-represented: about 2.6% of the library has one in this group of screens.
mTORC1 inh – reduces mTORC1 signaling in Tsc2 and p53 null MEF cells | Tsc2-/- p53-/- MEF, phospho-rpS6 immunofluorescence/PI, 24 h | Potency, µM (doses to about 38.3 µM), actives largely listed as inhibitors | 0.78% of 44,000 active | AID 493208; also: nearly all actives have a fitted effect of over 50% in size
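Read-out: phospho-S6 Alexa-488 intensity over PI intensity per well, scored as % active cells using thresholds from rapamycin (7.5 nM) and DMSO controls. Tsc2-/-, p53-/- MEFs exposed to compound for 24 h; PI cell count recorded as viability.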
PMP22 txn prim – PMP22 gene transcription modulation; S16 Pmp22-F2sN Schwann cells, FLuc/NLuc coincidence luminescence, 24 h; Potency, µM (series often up to 57.5 µM), actives largely listed as inhibitors; 2% of 43,000 active; active = clear falling dose curves in both reporters; inconclusive = both reporters move, but less clearly or upward; inactive = either reporter flat; the % is the NLuc reporter signal
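Schwann cells carrying the coincidence reporter were exposed to library compounds for 24 h at 37C, then lysed and read for FLuc and, after quenching, NLuc luminescence on a CCD imager.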
S16 F2sN tox – S16 Schwann cell cytotoxicity | S16 Pmp22-F2sN Schwann cells viability, CellTiter-Glo, 24 h | Potency, µM (top dose mostly 57.5 µM), hits mostly cytotoxic | 0.48% of 43,000 active; also: nearly all actives have a fitted effect of over 65% in size
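S16 Pmp22-F2sN Schwann cells (500-1,000/well) in phenol-red-free DMEM with 10% FBS received 23 nL compound by pin tool for 24 h at 37 °C. Viability was then read as CellTiter-Glo luminescence after 15 min at room temperature.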
OvCa metastasis – ovarian cancer metastasis inhibition, 3D TME model; 0.1% of 46,000 active; Potency, µM (top dose mostly 45.8 µM), hits mostly inhibitors; SKOV3ip1-GFP adhesion/invasion on 3D omental model, fluorescence; also: nearly all actives have a fitted effect of over 65% in size
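Primary human omental fibroblast/mesothelial 3D culture pre-formed 48 h. SKOV3ip1-GFP cells added with compounds (0.36-46 umol/L), incubated 2 h RT/16 h 37 C, fixed; GFP cells quantified at 488/509 nm.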
NLuc saturating – NanoLuc enzyme inhibition artifact for PMP22 screen; Secreted NLuc enzyme (filtered S16 cell medium), Nano-Glo luminescence; shares compounds with PMP22 txn prim; 4% of 690 active; Potency, µM (highest dose often 57.5 µM), actives largely listed as inhibitors
NLuc Km counter – NanoLuc inhibition at Km substrate, PMP22 artifact check. 5% of 690 active. Potency, µM (top dose mostly 57.5 µM), most hits filed as inhibitors. secreted NLuc enzyme, coelenterazine luminescence, Km conditions. shares compounds with PMP22 txn prim
FLuc ctr PMP22 – firefly luciferase enzyme inhibition artifact for PMP22 screen | 690 tested, under 10 active | shares compounds with PMP22 txn prim | AID 1508640 | Potency, µM (titrated, usually from 57.5 µM), actives largely listed as inhibitors | purified P. pyralis FLuc, luminescence, 10 min
Target sequence (P08659 whole entry, looked up): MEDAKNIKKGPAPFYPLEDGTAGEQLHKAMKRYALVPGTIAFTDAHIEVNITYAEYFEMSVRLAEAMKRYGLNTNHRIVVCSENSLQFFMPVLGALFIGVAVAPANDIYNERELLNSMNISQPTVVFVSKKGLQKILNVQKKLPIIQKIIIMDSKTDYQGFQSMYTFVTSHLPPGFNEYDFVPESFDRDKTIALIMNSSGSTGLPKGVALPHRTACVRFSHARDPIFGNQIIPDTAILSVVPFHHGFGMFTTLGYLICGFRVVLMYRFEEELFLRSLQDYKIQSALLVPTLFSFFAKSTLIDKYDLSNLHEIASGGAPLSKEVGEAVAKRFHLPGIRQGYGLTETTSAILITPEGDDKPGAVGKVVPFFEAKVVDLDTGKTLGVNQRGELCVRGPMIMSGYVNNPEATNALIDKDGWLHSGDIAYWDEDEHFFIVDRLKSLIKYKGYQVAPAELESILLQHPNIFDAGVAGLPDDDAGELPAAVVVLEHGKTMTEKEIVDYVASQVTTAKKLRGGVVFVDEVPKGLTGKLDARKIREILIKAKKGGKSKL
S16 viab conf – S16 Schwann cell cytotoxicity, confirmatory; shares compounds with PMP22 txn prim; S16 Schwann cells viability, CellTiter-Glo ATP luminescence, 24 h; Potency, µM (titrated, usually from 57.5 µM), actives largely listed as cytotoxic; 7% of 690 active; AID 1508641
PMP22 txn conf – confirmation of modulators of PMP22 gene transcription in S16 cells; shares compounds with PMP22 txn prim; S16 Schwann cells Pmp22-F2sN, dual luciferase, 24 h; Potency, µM (titrated, usually from 57.5 µM), most hits filed as inhibitors; 22% of 690 active; active = clear falling dose curves in both reporters; inconclusive = both reporters move, but less clearly or upward; inactive = either reporter flat; the % is the FLuc reporter signal
PMP22 HiBiT cnf – rat PMP22 protein level modulation, confirmatory. shares compounds with PMP22 txn prim. S16 Schwann cells Pmp22-HiBiT, luminescence, 48 h. Potency, µM (titrated, usually from 27.9 µM), usual class: inhibitors. 95 tested, under 10 active
Target sequence (P25094 whole entry, looked up): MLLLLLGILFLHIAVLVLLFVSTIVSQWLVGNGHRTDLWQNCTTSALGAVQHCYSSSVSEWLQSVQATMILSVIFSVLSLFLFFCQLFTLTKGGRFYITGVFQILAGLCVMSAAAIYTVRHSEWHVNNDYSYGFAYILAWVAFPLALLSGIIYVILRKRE
A number is an active result; - = inactive; ? = inconclusive; . = no result given. Unless noted, calls follow the shape of the dose curve; as a rule, active = well fitted curve in the direction sought with a large enough effect; inconclusive = small, poorly fitted or top-dose-only effect, or another doubt; inactive = no such curve, though single readings can be large; an effect the other way counts as inactive or inconclusive.

SMILES	mTORC1 inh	PMP22 txn prim	S16 F2sN tox	OvCa metastasis	NLuc saturating	NLuc Km counter	FLuc ctr PMP22	S16 viab conf	PMP22 txn conf	others
C=CC[N+]1([C@H]2C[C@H]3[C@@H]4CC[C@H]5C[C@H](O)[C@@H](N6CCOCC6)C[C@]5(C)[C@@H]4CC[C@]3(C)[C@H]2OC(C)=O)CCCC1	.	.	.	-	.	.	.	.	.
CCCN(C(=O)c1cc2c(=O)n(CC)c3ccccc3c2s1)c1ccccc1F	-	7.6µM	-	-	-	?	-	-	?
COc1ccc(CC2SC(=O)NC2=O)cc1C(=O)NCc1ccc(C(F)(F)F)cc1 (stereo not drawn)	.	.	.	-	.	.	.	.	.
CCN(Cc1ccccc1)C(=O)Cn1c(=O)n(-c2cccc(C)c2)c(=O)c2c1c1cc(OC)ccc1n2C	-	?	-	-	.	.	.	.	.
Cc1ccc(C(=O)c2oc3ccccc3c2NC(=O)c2nc(S(C)(=O)=O)ncc2Cl)cc1F	-	7.6µM	?	-	-	-	-	22µM	13µM
CCOC(=O)c1cc2c(=O)n3ccccc3nc2n(C(C)C)c1=NC(=O)c1c(-c2c(F)cccc2Cl)noc1C	-	11µM	?	-	?	-	-	-	?
Cc1[nH]c2ccccc2c1C1(O)C(=O)N(Cc2ccccc2)c2ccc(Cl)cc21 (stereo not drawn)	?	16µM	-	-	-	?	-	?	?
C[C@@H](Oc1cc(-c2cnn(C3CCNCC3)c2)cnc1N)c1c(Cl)ccc(F)c1Cl	.	.	.	-	.	.	.	.	.
Cc1ncc(CO)c2c1Oc1nc(-c3ccc(Cl)cc3)nc(SCC(=O)N3CCCCC3)c1C2	-	?	?	-	.	.	.	.	.
O=S(=O)(c1cccc(Cl)c1)c1nnn2c1nc(NC1CCCCCC1)c1sccc12	-	10µM	-	-	-	-	-	-	?
Cc1cccc(N2CCN(S(=O)(=O)c3ccc4c(c3)CCCN4C(=O)C3CCC3)CC2)c1C	-	16µM	-	-	-	-	-	-	?
CCOC(=O)N[C@@H]1CC[C@@H]2[C@@H](C1)C[C@H]1C(=O)O[C@H](C)[C@H]1[C@@H]2C=Cc1ccc(-c2cccc(F)c2)cn1	.	.	.	-	.	.	.	.	.
CCc1ccc(NC(=O)c2ccc3c(c2)c(C)c(C)n3Cc2ccccc2)cc1	-	?	-	-	-	-	?	-	?
Cc1ccc(CN2C(=O)C(O)(c3c(C)[nH]c4ccccc34)c3ccccc32)cc1 (stereo not drawn)	?	8.2µM	-	-	?	?	-	-	17µM	PMP22 HiBiT cnf=-
CCOc1ccccc1-c1noc(CSc2nnc(-c3ccccc3)n2-c2cccc(C)c2)n1	-	?	-	-	.	.	.	.	.
Cc1cccc2nc(-c3ccccn3)c(Nc3ccc(F)cc3)n12	-	13µM	?	?	.	.	.	.	.
CCOc1ccc(CCNC(=O)c2c(C)oc3ncn(CC(C)C)c(=O)c23)cc1	-	20µM	-	-	?	-	?	-	-
Cc1ccc(NC(=O)CSc2nc(-c3ccc(F)cc3)nc3c2Cc2c(CO)cnc(C)c2O3)cc1C	-	-	-	-	.	.	.	.	.
CCN1CCN(c2cc(C)c3cc(NC(=O)/C=C/c4ccc(C)cc4)ccc3n2)CC1	18µM	?	?	?	.	.	.	.	.
CC(=O)OCC#CCSc1nnc(-c2cccc(Br)c2)o1	-	9.2µM	-	-	?	?	-	?	?
Cc1ccccc1OCC(O)Cn1c(=N)n(CCN2CCCCC2)c2ccccc21 (stereo not drawn)	10µM	?	?	?	.	.	.	.	.
CC1(C)SCCN(S(=O)(=O)c2ccc(OCC#CCO)cc2)[C@@H]1C(=O)NO	.	.	.	-	.	.	.	.	.
C[C@]1(CO)CN(c2cc(C(=O)Nc3ccc4c(c3)-c3c(c(C(N)=O)nn3-c3ccc(F)cc3)CC4)c(Cl)cn2)C[C@@]1(C)CO	.	.	.	-	.	.	.	.	.
COc1cc(NC(=O)N2CCC(CN3CCOCC3)CC2)cc(OC)c1OC	-	-	-	-	-	-	-	-	-
O=C(NCc1ccccc1)c1cccc(Nc2nc3ccccc3n3nnnc23)c1	-	13µM	?	-	-	-	-	22µM	14µM
SMILES	mTORC1 inh	PMP22 txn prim	S16 F2sN tox	OvCa metastasis	NLuc saturating	NLuc Km counter	FLuc ctr PMP22	S16 viab conf	PMP22 txn conf	others
CN1CCc2c(sc3c2C(=O)NC(c2ccc(C(C)(C)C)cc2)N3)C1 (stereo not drawn)	-	?	14µM	-	.	.	.	.	.
CCc1cccc(C)c1NC(=O)c1nc2ccccc2nc1N1CCCCC1	-	?	-	-	-	?	-	-	-
CCc1ccccc1NC(=O)Cn1c(=O)c2cccn2c2ccc(F)cc21	-	-	-	-	.	.	.	.	.
CC1(C)CC(=O)c2c(C(F)(F)F)nn(-c3ccc(C(N)=O)c(NC4CCC(OC(=O)CN)CC4)c3)c2C1 (stereo not drawn)	.	.	.	-	.	.	.	.	.
Cc1ccccc1OCCn1c(=N)n(C(C)C)c2ccccc21	18µM	?	?	?	.	.	.	.	.
CCOc1ccc(NC(=O)c2sc3nc4c(cc3c2N)CCCCCC4)cc1	21µM	?	-	-	.	.	.	.	.
COC(=O)c1c(-c2ccc(Cl)cc2)noc1N1CCN(c2cccc(C(F)(F)F)c2)CC1	?	5.4µM	?	?	-	-	-	?	16µM	PMP22 HiBiT cnf=-
COC(=O)CSc1nnc(-c2cccc(O)c2)o1	-	-	-	-	.	.	.	.	.
Cc1ccc(O)c(-c2n[nH]c3c2C(c2ccccc2F)N(Cc2ccco2)C3=O)c1 (stereo not drawn)	-	?	?	13µM	.	.	.	.	.
COc1ccc(C(=O)NC(c2ccccc2Cl)c2cc(Cl)c3cccnc3c2O)cc1 (stereo not drawn)	?	?	3.2µM	-	.	.	.	.	.
Cc1ccc(-c2cnc(NCc3c(F)cccc3Cl)n2C)cc1	-	-	-	-	.	.	.	.	.
